JMJD2A Tudor: inhibitors of human JMJD2A Tudor domain. O75164. AlphaScreen JMJD2A-Tudor / H3K4me3 peptide binding. Potency, µM (top dose mostly 114 µM), for the others: at the highest dose activity change, negative = inhibition, hits mostly inhibitors. hit rate 4.4% among 390,000. AID 504339; further: on the % scale 0 is the no-effect control and ±100 the full control effect; nearly all actives have a fitted effect of over 50% in size
Sfp inh: Sfp phosphopantetheinyl transferase inhibition; Potency, µM, inactives show largest response in the series, negative = inhibition, most hits filed as inhibitors; hit rate 3.5% among 310,000; Biochemical Sfp PPTase activity, qHTS;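 further: the enzyme is Sfp with the accession as filed and its product quenches rhodamine fluorescence; 0% = enzyme reaction without inhibitor and -100% = no enzyme wells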
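Step 1, compound plus 15 nM Sfp-PPTase, 15 min, room temperature. Step 2, add rhodamine-CoA (5 uM) and BHQ-2-YbbR (12.5 uM). Step 3, read 525/598 nm fluorescence at 0 and 30 min.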
G9a inh: G9a (human) methyltransferase inhibition; Q96KQ7; Potency, µM (highest dose often 102 µM), for the others: at the highest dose activity, negative = inhibition, usual class: inhibitors; G9a H3K9 monomethylation, AlphaScreen, 2 h; hit rate 8.8% among 350,000; AID 504332; further: on the % scale 0 is the no-effect control and ±100 the full control effect; nearly all actives have a fitted effect of over 75% in size
Target sequence (Q96KQ7 913-1193 limits assumed): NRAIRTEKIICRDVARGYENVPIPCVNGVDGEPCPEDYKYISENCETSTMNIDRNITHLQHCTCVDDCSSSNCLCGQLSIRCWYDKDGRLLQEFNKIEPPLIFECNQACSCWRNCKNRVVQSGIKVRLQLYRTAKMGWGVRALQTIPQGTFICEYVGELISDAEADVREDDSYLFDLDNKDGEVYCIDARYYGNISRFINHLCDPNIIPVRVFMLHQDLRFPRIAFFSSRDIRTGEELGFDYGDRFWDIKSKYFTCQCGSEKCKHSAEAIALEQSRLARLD
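Using a bead-based AlphaScreen, monomethylated H3K9 product from 2 h room-temperature reactions (G9a 20 nM, peptide 500 nM, SAM 20 uM) was detected with 0.5 ug/mL rabbit anti-H3K9me1 antibody.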
HP1b chromo inh: inhibitors of HP1-beta chromodomain binding to methylated histone tails. P83916. AlphaScreen HP1-beta / biotin-H3K9me3 peptide binding. Potency, µM (top dose mostly 114 µM), for inactives: at the highest dose activity change, negative = inhibition, usual class: inhibitors. hit rate 0.56% among 390,000. AID 540317; further: nearly all actives have a fitted effect of over 70% in size
Target sequence (P83916 whole entry, looked up): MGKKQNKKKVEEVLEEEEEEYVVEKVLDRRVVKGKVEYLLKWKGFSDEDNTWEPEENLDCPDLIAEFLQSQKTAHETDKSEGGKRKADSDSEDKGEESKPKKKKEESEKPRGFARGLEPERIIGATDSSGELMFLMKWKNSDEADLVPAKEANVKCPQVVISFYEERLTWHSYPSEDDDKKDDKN
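Compound inhibition of the preformed complex between 50 nM HP1-beta and 50 nM biotinylated H3K9me3 peptide was read by AlphaScreen. Buffer was PBS pH 7.4 with 0.01% Tween-20. Incubations ran 30 min at room temperature, with 10 ug/mL donor/acceptor beads.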
BAZ2B inh: blocks human BAZ2B; hit rate 4.4% among 360,000; Potency, µM (top dose mostly 114 µM), inactives show at the top dose activity change, negative = inhibition, actives largely listed as inhibitors; AlphaScreen BAZ2B-H3K14Ac peptide displacement; AID 504333; Q9UIF8; further: on the % scale 0 is the no-effect control and ±100 the full control effect; nearly all actives have a fitted effect of over 60% in size
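Multi-concentration screen (max 110 uM) measuring displacement of acetylated histone H3 peptide from BAZ2B by AlphaScreen, using 50 nM protein, 50 nM peptide and 10 ug/mL streptavidin donor plus Ni-chelate acceptor beads.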
* marks the source's active call; other numbers are inactive results; [ ] = dose if it differs, or a comment. Most compounds without a hit are left out; they make up all but 12% or so of the library. The call rests on the fitted dose curve; in most records, active means well fitted curve in the direction sought with a large enough effect; inconclusive means small, poorly fitted or top-dose-only effect, or another doubt; inactive means no such curve, though single readings can be large; an effect the other way counts as inactive or inconclusive. Potency means the concentration at half of the fitted maximal effect.

CCc1cnc2c(c1SC(C(C)=O)C(=O)N(C)C)c(=O)n(C)c(=O)n2C (configuration not stated) was read as JMJD2A Tudor 28µM*, G9a inh 4.5µM*, HP1b chromo inh inconclusive and BAZ2B inh -30%.
`CC1=N/C(=C\c2ccc([N+](=O)[O-])cc2)C(=O)N1c1cc(Cl)ccc1C` gave JMJD2A Tudor inconclusive, Sfp inh 56µM*, G9a inh inconclusive, HP1b chromo inh inconclusive and BAZ2B inh inconclusive.
For CC(C)Cn1c(-c2csc3ccccc23)n[nH]c1=S the results were JMJD2A Tudor 79µM*, Sfp inh -18%, G9a inh inconclusive, HP1b chromo inh 2% and BAZ2B inh -9%.
`CC(=O)Nc1ccc2c(COC(=O)CC3Sc4ccccc4NC3=O)cc(=O)oc2c1` (configuration not stated) gave JMJD2A Tudor 79µM*, Sfp inh -2%, HP1b chromo inh inconclusive and BAZ2B inh 56µM*.
For O=S(=O)(Nc1nc2ccccc2nc1N1CCc2ccccc2C1)c1ccc(Br)cc1 the results were JMJD2A Tudor 0%, Sfp inh -15%, G9a inh 8.9µM*, HP1b chromo inh 54% and BAZ2B inh -8%.
C/C=C1\COC(C(=O)NCCOCCO)(C(F)(F)F)C=C1C=C1CCCCC1 (configuration not stated) was read as JMJD2A Tudor -15%, Sfp inh -4% and HP1b chromo inh 36%.
For Cc1ccc(N(C)S(=O)(=O)c2nnc(NC(=O)C3CCCCC3)s2)cc1 the results were JMJD2A Tudor 28%, G9a inh -2%[59 µM], HP1b chromo inh 94% and BAZ2B inh 28%.
Cc1ccc(O)c2ncccc12 was read as Sfp inh 19% and G9a inh 30%[12.7 µM].
Screening COc1ccc(-c2ccc(CCC(=O)O)n2NC(=O)c2cccs2)cc1 returned JMJD2A Tudor -27%, Sfp inh -12%, G9a inh 14µM*, HP1b chromo inh -3% and BAZ2B inh -23%.
Screening CCOc1ccc(NC(=O)c2oc3ccccc3c2NC(=O)Cc2cccc(C)c2)cc1 returned JMJD2A Tudor -9%, G9a inh -4%[59 µM], HP1b chromo inh 34% and BAZ2B inh 0%.
For c1cncc(CNc2nc(-c3ccoc3)nc3ccccc23)c1 the results were Sfp inh 40µM*.
`O=C(CSc1nnc(-c2cnccn2)n1Cc1ccco1)c1ccc(Cl)cc1` gave JMJD2A Tudor -28%, Sfp inh -76%, G9a inh inconclusive, HP1b chromo inh 21% and BAZ2B inh -32%.
Screening O=C(COc1cccc2ccccc12)N/N=C/c1ccco1 returned JMJD2A Tudor -21%, Sfp inh -10%, HP1b chromo inh 18% and BAZ2B inh inconclusive.
Screening S=C(Nc1ccccc1)Nc1cccc(Cl)c1Cl returned JMJD2A Tudor -15%, Sfp inh -21%, HP1b chromo inh 32% and BAZ2B inh -7%.
Cc1ccc2cc(C3CC(c4ccco4)=NN3C(=O)CCC(=O)O)c(Cl)nc2c1 (configuration not stated) was read as JMJD2A Tudor 22µM*, Sfp inh 0%, G9a inh inconclusive, HP1b chromo inh inconclusive and BAZ2B inh -9%.
`Cc1cccc(Nc2nc(-c3ccncc3)cs2)c1` gave JMJD2A Tudor -32%, Sfp inh -4%, G9a inh inconclusive, HP1b chromo inh 29% and BAZ2B inh 0%.
For CC(C)(C)OC(=O)[C@H]1[C@H](c2ccc([N+](=O)[O-])cc2)C2(C(=O)c3ccccc3C2=O)C2c3ccccc3C=NN21 (some centres not stated) the results were JMJD2A Tudor inconclusive, Sfp inh -15%, G9a inh 14µM*, HP1b chromo inh -32% and BAZ2B inh 40µM*.
`CC(C)(C)S(=O)(=O)N1Cc2ccc(CO)cc2[C@@H]1CCO` gave JMJD2A Tudor -1% and HP1b chromo inh 40%.
Cc1ccc(Nc2nc(N)nc(CN3CCN(C(=O)c4ccco4)CC3)n2)cc1Cl was read as JMJD2A Tudor inconclusive, Sfp inh -10%, G9a inh 50µM*, HP1b chromo inh -1% and BAZ2B inh -80%.
`O=C(/C=C/c1ccccc1)Oc1ccccc1C(=S)N1CCOCC1` gave JMJD2A Tudor -30%, Sfp inh -6%, G9a inh 50µM*, HP1b chromo inh -2% and BAZ2B inh -30%.
`CCC(C)NC(=O)c1sc2nc(C)c(C(=O)Nc3ccc(C)cc3C)c(-c3ccc(Br)cc3)c2c1N` (configuration not stated) gave JMJD2A Tudor 9%, G9a inh inconclusive, HP1b chromo inh 67% and BAZ2B inh 3%.
COc1ccc(C)cc1S(=O)(=O)N1CCN(C(=O)c2ncoc2-c2ccccc2C)CC1 was read as JMJD2A Tudor -14%, Sfp inh 5%, G9a inh 4%, HP1b chromo inh -7% and BAZ2B inh 2%.
For CCc1nc(N(CC)CC)c2oc3ccccc3c2n1 the results were JMJD2A Tudor 9%, Sfp inh -4%, G9a inh 2%[59 µM] and HP1b chromo inh 87%.
Screening CCCOC(=O)C1=C(C)NC2=C(C(=O)CCC2)C1c1ccc(N(C)C)cc1 (configuration not stated) returned JMJD2A Tudor -32%, Sfp inh 17%, G9a inh 40µM*, HP1b chromo inh -7% and BAZ2B inh -51%.
CSc1ncc2c(n1)-c1ccccc1N(Cc1ccccc1)S2(=O)=O was read as JMJD2A Tudor 59%, G9a inh 38%[59 µM], HP1b chromo inh 90% and BAZ2B inh 32%.
Screening COc1ccc(CNC(=O)C(c2ccc(C)o2)N(C(=O)c2snc(C(N)=O)c2N)c2ccccc2OC)cc1 (configuration not stated) returned JMJD2A Tudor -15%, Sfp inh 1%, G9a inh 50µM*, HP1b chromo inh -14% and BAZ2B inh -15%.
For Cc1ccc(C(=O)NC(=S)N2CCN(C)CC2)cc1Br the results were JMJD2A Tudor -15%, Sfp inh -1%, G9a inh 45µM*, HP1b chromo inh 38% and BAZ2B inh -25%.
`COc1ccc(Cl)cc1NC(=O)CSC1=NN2CCCC(=O)N=C2S1` gave JMJD2A Tudor -18%, Sfp inh 17%, G9a inh 6%, HP1b chromo inh 26% and BAZ2B inh 1%.
`COc1ccc(C(=O)NC(=S)N2CCC(C)CC2)cc1` gave JMJD2A Tudor -12%, Sfp inh -4%, G9a inh 16µM*, HP1b chromo inh 19% and BAZ2B inh -20%.
